The values that follow come from PubChem BioAssay (NCATS).

The target in assay [1] is Lysosomal acid glucosylceramidase (Homo sapiens) (UniProt P04062). The assay can be described thus: Glucocerebrosidase-p2 (AID 348; in the data active = potency below about 10 µM; note: potency is the fitted concentration of half-maximal effect). Conditions: purified GBA, blue fluorogenic substrate, 40 min. The procedure, abridged: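 Normal human glucocerebrosidase (0.2 nM) with blue fluorogenic substrate (80 uM final) in citrate/phosphate pH 5.9 with 10mM sodium taurocholate, 0.01% tween-20; 40 min RT, NaOH/glycine stop; fluorescence Ex 365/Em 440; AC50 from a titration from 0.6 nM upwards.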

Assay [2] can be described thus: AP1 Signaling Pathway (AID 357; active = well fitted curve in either direction with a large enough effect, not every such curve was filed as active;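 note: ME-180 reporter cells stimulated with EGF at its EC50 level; % is set by controls: 0 for no effect and ±100 for the full control effect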). As to conditions: ME-180 AP-1-bla reporter, EGF-induced, beta-lactamase ratio, 5 h; at 7.69 µM (top of the series) unless noted. The method in brief:
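Beta-lactamase reporter under AP-1 response element, ME-180 background. Stimulus: EC50 EGF. Compound exposure 5 h, 37 °C. Detection: CCF4, 2.5 h RT, 460/530 nm. Values: AC50 from titration.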

Assay [3] addresses Cytochrome P450 1A2 (Homo sapiens) (UniProt P05177). Put plainly: p450-cyp1a2 (AID 410).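 For activity change, negative = inhibition: -100% = full effect of reference inhibitor.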 Note: potency is the fitted concentration of half-maximal effect. Conditions: recombinant CYP1A2, luciferin-ME demethylation, luminescence; series mostly up to 57 µM. The procedure, abridged: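 O-Demethylation of luciferin 6' methyl ether by human CYP1A2 is monitored as luciferase luminescence. Substrate sits at Km (100uM); enzyme is 20nM. Values are scaled to 57 uM furafylline as maximal inhibition.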

A short description of assay [4]: Stat Signaling Pathway (AID 446; active = well fitted curve in either direction with a large enough effect, not every such curve was filed as active;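 note: ME-180 cervical cancer cells given 40 pM IL-6 alongside compound; SIE-controlled beta-lactamase reporter measured as 460/530 nm FRET emission ratio; % is set by controls: 0 for no effect and ±100 for the full control effect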). Conditions: ME-180 SIE beta-lactamase reporter, IL-6 stimulated, 5 h; at 7.69 µM (top of the series) unless noted. The method in brief:
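Emission at 460 and 530 nm (excitation 405 nm) reports SIE-controlled beta-lactamase in ME-180 cells. Cells received compound with 40 pM IL-6 for 5 hrs at 37 C; data scaled between 300 pM IL-6 and 125 nM JAK-inhibitor controls.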

Assay [5] concerns the target Glucocorticoid receptor (Homo sapiens) (UniProt P04150). The assay can be described thus: GR-EFC Redistribution (AID 451). Note: potency is the fitted concentration of half-maximal effect. As to conditions: CHO-K1 GR-EFC translocation, beta-gal luminescence, 2 h. The method in brief:
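CHO-K1 cells stably expressing nuclear-localized β-gal enzyme acceptor and GR fused C-terminally to the enzyme donor fragment; ligand-driven nuclear translocation restores β-gal by complementation. Compounds titrated up to 46 uM final, 2 h at 37 °C; luminescence read.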

Assay [6] has as its target Mitogen-activated protein kinase 10 (Mus musculus) (UniProt Q61831). The assay can be described thus: JNK3 AlphaScreen Assay (AID 530; active = well fitted curve in either direction with a large enough effect, not every such curve was filed as active;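 note: kinase came from lysate of stimulated human HepG2 cells; % is set by controls: 0 for no effect and ±100 for the full control effect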). Conditions: JNK3 lysate, c-Jun phosphorylation; series mostly up to 57.1 µM. The method in brief: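 Phosphorylation of biotinylated GST-cJun(1-79) at Ser73 is measured by AlphaScreen proximity luminescence. Enzyme is JNK3 in HepG2 lysates activated with interleukin-1beta and tumor necrosis factor alpha; ATP is 10 uM final.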

The target in assay [7] is 3',5'-cyclic-AMP phosphodiesterase 4B (Homo sapiens) (UniProt Q07343). Put plainly: qHTS Assay for Inhibitors of PDE-IV (AID 607; active = well fitted activation curve with a large enough effect in the main read-out, with a control signal flat, not every such curve was filed as active; note: potency is the fitted concentration of half-maximal effect). As to conditions: HEK293 ACTOne CNG channel cells, membrane potential fluorescence; series mostly up to 22.9 µM. The procedure, abridged: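 The readout is membrane depolarisation from a cAMP-sensing CNG channel, detected with a potential dye at ex 535/em 590. Cells were HEK293-derived (endogenous PDE-IV) at 1000 cells/well, titrated up to 22.9 uM final.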

The target in assay [8] is Cytochrome P450 3A4 (Homo sapiens) (UniProt P08684). Put plainly: qHTS Assay for Activators of Cytochrome P450 3A4 (AID 885; active = well fitted curve in the direction sought with a large enough effect; an effect the other way counts as inactive or inconclusive; note: nearly all actives have a fitted effect of over 65% in size). Conditions: recombinant CYP3A4, Luciferin-PPXE luminescence, 60 min; series mostly up to 57.1 µM. The procedure, abridged:
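Activators are scored by enhanced luminescence from CYP3A4 conversion of luciferin-PPXE (25uM, equal to KM) to luciferin, after 60 min at RT with an NADPH-regenerating system.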

For assay [9], the target named is Cytochrome P450 2D6 (Homo sapiens) (UniProt P10635). The assay can be described thus: qHTS Assay for Inhibitors and Substrates of Cytochrome P450 2D6 (AID 891; active = well fitted curve in the direction sought with a large enough effect; an effect the other way counts as inactive or inconclusive; note: potency is the fitted concentration of half-maximal effect; nearly all actives have a fitted effect of over 60% in size). As to conditions: recombinant CYP2D6, luciferin-ME EGE luminescence; series mostly up to 57.1 µM. The method in brief: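 Luminescent read-out of luciferin formed by 5 nM human CYP2D6 demethylating 30 uM Luciferin-ME EGE (Km level) over 60 min at room temperature after NADPH regeneration addition. Data normalized to full inhibition by 1.43 uM quinidine.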

A short description of assay [10]: qHTS Assay for Lipid Storage Modulators (AID 1519). As to conditions: Drosophila S3 cells, BODIPY lipid droplet/cell ratio, laser cytometry, cells loaded with oleic acid; for activity change, negative = inhibition: at 57.5 µM (top of the series). The method in brief: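 Cells seeded at 5,000 per well were treated with compounds over a concentration series and loaded with oleic acid (400 uM, as added). Lipid droplet fluorescence (488 nm excitation, 500-530 nm channel) was read by laser-scanning cytometry and normalized to 20 uM Triacsin C.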

A short description of assay [11]: Primary qHTS for small molecule stabilizers of the endoplasmic reticulum resident proteome: Secreted ER Calcium Modulated Protein (SERCaMP) assay (AID 1508630; active = well fitted curve in the direction sought with a large enough effect; an effect the other way counts as inactive or inconclusive; note: % is set by controls: 0 for no effect and ±100 for the full control effect). Conditions: SH-SY5Y GLuc-SERCaMP (Gaussia luciferase released on ER calcium loss) secretion, thapsigargin, luminescence; series mostly up to 38.4 µM. The procedure, abridged: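 The SH-SY5Y reporter protocol was run at 3 concentrations up to 38.3 uM (primary) or 11 concentrations (follow-up): 16 h compound, 100 nM thapsigargin for 4 h, then extracellular luciferase luminescence.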

Assay [12] addresses Glucocorticoid receptor (Homo sapiens) (UniProt P04150). The assay can be described thus: GR-GFP Redistribution (AID 450;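 active = compounds whose dose series gives a full or clear partial fitted curve of increased nuclear translocation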; note: potency is the fitted concentration of half-maximal effect). As to conditions: U2OS GR-GFP nuclear translocation, laser cytometry, 2 h.
A short description of assay [13]: qHTS Assay for Identification of Small Molecule Agonists for Hypoxia Response Element Signaling Pathway (AID 914; active = well fitted activation curve with a large enough effect in the signal ratio, with a control signal flat, not every such curve was filed as active; the % refers to the signal ratio; note: potency is the fitted concentration of half-maximal effect). Conditions: ME-180 (cervical carcinoma) HRE-bla reporter, beta-lactamase ratio, CoCl2, 17 h; activation: stronger effect = higher value. The procedure, abridged:
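Read-out: CCF4 FRET ratio of 460nm to 530nm emission (excitation 405nm) after 2.5 hours at room temperature, taken from HRE-bla ME-180 cells that had been exposed to compound and EC50 CoCl2 for 17 hours.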

Assay [14] concerns the target Cytochrome P450 3A4 (Homo sapiens) (UniProt P08684). The assay can be described thus: qHTS Assay for Inhibitors and Substrates of Cytochrome P450 3A4 (AID 884; active = well fitted curve in the direction sought with a large enough effect; an effect the other way counts as inactive or inconclusive; note: nearly all actives have a fitted effect of over 50% in size; note: potency is the fitted concentration of half-maximal effect). As to conditions: recombinant CYP3A4, Luciferin-PPXE luminescence; series mostly up to 57.1 µM. The procedure, abridged:
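Luminescent readout of luciferin produced by CYP3A4 (20 nM) dealkylation of Luciferin-PPXE, 25 uM (its KM). NADPH-driven reaction ran 60 min at RT after 10 min compound preincubation; data scaled to 57 uM ketoconazole as 100% inhibition.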

The target of assay [15] is Cytochrome P450 2C19 (Homo sapiens) (UniProt P33261). The assay can be described thus: qHTS Assay for Inhibitors and Substrates of Cytochrome P450 2C19 (AID 899; active = well fitted curve in the direction sought with a large enough effect; an effect the other way counts as inactive or inconclusive; note: nearly all actives have a fitted effect of over 60% in size; note: potency is the fitted concentration of half-maximal effect). Conditions: recombinant CYP2C19, luciferin-H EGE luminescence; series mostly up to 57.1 µM. The procedure, abridged: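 NADPH-dependent conversion of Luciferin-H EGE (10uM, at KM) by 5nM enzyme in 50mM KPO4, 60 min at 37C following 10 min compound preincubation. Stopped with luciferin detection buffer; luminescence read after 20 min.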

Where [16] appears, read: measured here: cell count channel max response.
Setting [17] is: measured here: lipid channel max response.

Results filed as inconclusive are left out. Calls of active or inactive are those of the source. Unless noted, calls come from the whole dose curve. Some results are limits rather than exact numbers.

Sequence of Cytochrome P450 2C19 (Homo sapiens) (P33261 whole entry, looked up): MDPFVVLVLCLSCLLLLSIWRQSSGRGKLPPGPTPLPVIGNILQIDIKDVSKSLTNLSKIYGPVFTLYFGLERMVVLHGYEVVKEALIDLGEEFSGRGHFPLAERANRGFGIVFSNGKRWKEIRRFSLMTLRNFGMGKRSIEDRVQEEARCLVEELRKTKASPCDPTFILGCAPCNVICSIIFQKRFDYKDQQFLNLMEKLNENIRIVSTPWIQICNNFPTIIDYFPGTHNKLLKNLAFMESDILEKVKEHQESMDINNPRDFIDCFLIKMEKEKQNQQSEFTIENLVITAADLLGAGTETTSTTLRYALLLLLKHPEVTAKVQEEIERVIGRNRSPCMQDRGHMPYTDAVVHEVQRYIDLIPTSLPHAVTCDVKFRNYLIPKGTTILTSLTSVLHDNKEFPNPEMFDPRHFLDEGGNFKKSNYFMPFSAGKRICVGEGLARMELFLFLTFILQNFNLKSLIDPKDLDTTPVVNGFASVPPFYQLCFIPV
Sequence of Glucocorticoid receptor (Homo sapiens) (P04150 whole entry, looked up, the tested form may be a part): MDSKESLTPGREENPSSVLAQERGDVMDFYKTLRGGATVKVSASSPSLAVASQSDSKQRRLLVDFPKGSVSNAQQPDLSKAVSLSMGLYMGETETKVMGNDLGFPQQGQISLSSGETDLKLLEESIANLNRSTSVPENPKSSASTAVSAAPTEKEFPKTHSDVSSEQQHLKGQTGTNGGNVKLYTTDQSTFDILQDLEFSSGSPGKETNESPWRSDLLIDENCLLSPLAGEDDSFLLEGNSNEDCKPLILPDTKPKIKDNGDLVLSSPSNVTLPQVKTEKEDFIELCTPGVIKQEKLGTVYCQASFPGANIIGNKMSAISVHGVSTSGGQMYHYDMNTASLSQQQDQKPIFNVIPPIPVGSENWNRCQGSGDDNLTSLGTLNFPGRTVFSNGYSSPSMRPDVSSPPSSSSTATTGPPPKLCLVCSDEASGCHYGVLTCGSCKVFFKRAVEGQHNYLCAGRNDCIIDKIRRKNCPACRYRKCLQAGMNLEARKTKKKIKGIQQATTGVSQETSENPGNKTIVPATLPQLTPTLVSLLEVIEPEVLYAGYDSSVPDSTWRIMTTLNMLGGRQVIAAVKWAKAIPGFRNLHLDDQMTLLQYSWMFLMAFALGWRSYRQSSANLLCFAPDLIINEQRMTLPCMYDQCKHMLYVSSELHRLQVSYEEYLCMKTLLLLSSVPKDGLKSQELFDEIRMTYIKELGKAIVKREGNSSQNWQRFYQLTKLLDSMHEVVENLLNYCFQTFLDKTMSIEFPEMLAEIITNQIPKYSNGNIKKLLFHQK
Sequence of 3',5'-cyclic-AMP phosphodiesterase 4B (Homo sapiens) (Q07343 whole entry, looked up): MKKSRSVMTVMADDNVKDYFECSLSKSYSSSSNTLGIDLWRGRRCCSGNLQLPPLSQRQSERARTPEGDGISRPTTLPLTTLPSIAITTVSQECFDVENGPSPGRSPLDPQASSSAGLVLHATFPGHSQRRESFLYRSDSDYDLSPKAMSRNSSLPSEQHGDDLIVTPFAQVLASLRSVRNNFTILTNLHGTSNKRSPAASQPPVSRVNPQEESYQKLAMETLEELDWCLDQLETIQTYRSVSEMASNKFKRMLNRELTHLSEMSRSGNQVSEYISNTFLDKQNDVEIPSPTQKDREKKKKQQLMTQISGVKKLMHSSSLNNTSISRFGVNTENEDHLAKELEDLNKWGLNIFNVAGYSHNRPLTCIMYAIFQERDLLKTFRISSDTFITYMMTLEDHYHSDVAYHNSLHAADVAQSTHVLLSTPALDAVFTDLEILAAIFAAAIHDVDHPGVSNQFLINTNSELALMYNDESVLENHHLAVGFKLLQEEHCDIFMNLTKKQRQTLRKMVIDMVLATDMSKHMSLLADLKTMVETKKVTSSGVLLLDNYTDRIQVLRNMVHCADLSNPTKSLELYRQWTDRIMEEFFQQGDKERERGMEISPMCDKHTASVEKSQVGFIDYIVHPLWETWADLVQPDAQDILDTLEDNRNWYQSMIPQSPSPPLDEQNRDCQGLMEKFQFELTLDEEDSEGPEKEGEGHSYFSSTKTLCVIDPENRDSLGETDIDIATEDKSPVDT
Sequence of Cytochrome P450 3A4 (Homo sapiens) (P08684 whole entry, looked up): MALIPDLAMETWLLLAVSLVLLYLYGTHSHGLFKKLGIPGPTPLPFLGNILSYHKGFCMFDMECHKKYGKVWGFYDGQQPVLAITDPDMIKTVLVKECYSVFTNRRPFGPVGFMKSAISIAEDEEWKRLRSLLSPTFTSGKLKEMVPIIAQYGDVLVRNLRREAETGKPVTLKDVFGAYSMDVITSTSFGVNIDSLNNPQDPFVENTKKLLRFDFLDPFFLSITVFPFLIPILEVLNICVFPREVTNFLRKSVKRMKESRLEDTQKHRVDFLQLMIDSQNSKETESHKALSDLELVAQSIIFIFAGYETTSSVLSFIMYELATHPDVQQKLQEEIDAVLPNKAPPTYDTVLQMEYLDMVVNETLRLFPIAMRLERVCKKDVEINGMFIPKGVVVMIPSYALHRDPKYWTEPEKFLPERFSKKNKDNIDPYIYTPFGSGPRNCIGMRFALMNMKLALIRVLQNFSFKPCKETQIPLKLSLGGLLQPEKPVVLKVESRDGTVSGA
Sequence of Cytochrome P450 1A2 (Homo sapiens) (P05177 whole entry, looked up): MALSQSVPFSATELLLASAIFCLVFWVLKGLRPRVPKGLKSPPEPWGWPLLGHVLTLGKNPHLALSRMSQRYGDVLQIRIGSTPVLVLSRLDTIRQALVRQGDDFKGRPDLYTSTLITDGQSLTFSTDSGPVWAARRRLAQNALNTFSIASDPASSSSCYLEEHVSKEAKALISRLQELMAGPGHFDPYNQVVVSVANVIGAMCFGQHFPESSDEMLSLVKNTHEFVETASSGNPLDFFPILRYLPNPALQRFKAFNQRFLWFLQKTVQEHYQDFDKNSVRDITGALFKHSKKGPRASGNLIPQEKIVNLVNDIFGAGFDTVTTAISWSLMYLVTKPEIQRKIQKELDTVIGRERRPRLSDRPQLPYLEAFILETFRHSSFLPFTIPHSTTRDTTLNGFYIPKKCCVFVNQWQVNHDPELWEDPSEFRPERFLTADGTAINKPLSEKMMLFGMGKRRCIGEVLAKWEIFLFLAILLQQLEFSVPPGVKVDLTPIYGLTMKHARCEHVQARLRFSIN
Sequence of Lysosomal acid glucosylceramidase (Homo sapiens) (P04062 whole entry, looked up): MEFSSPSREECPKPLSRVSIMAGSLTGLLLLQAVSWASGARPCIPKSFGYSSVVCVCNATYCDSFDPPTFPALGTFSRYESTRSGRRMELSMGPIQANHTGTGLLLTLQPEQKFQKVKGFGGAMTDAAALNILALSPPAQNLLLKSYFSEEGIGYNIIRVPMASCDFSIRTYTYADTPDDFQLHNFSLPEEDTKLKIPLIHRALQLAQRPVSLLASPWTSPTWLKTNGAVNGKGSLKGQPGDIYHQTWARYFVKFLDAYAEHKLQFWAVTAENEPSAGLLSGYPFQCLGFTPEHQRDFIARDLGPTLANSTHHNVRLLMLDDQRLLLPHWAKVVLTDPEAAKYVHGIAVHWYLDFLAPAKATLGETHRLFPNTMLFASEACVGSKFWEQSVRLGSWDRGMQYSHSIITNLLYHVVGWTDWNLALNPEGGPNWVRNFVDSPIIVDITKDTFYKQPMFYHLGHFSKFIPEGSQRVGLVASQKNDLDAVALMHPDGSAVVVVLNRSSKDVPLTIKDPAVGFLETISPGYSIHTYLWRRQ
Sequence of Cytochrome P450 2D6 (Homo sapiens) (P10635 whole entry, looked up): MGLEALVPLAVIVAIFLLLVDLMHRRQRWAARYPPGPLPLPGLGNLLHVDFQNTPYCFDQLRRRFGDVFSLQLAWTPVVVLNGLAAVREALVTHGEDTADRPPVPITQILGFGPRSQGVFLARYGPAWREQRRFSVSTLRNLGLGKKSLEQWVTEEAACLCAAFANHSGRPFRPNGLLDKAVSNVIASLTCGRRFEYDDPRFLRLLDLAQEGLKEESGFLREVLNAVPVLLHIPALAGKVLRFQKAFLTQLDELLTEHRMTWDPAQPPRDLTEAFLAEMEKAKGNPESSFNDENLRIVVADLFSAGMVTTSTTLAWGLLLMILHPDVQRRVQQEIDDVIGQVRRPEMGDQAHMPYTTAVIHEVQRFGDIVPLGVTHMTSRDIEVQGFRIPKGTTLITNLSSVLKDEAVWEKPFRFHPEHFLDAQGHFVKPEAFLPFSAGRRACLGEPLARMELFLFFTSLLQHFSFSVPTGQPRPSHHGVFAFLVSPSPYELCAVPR

For `COCC(=O)N1CCC[C@@]2(CCN(C(c3ccccc3)c3ccccc3)C2)C1`, the Potency was > 11.4 µM (inactive) in [1], 12.6 µM (active) in assay [3], > 46 µM (inactive) in assay [5] and 6.31 µM (active) in [9]. In addition, the activity change, negative = inhibition was 0.34% (inactive) in assay [2] and -13.8% (inactive) in [10]. Besides, in assay [4], the activity, negative = inhibition is -0.903% (inactive). Further, the Potency entry in assay [6], in [7] and in assay [8] was “inactive” throughout. Further, the max response in [10] (setting [16]) is -8.5%; in [10] (setting [17]) it was -21.2%. Besides, in [11], the outcome was inactive.

`CN(C)c1ncc2nc(-c3ccc(F)cc3)c(=O)n(C3CC3)c2n1`: the Potency in assay [1] is > 11.4 µM (inactive); in assay [3] it was 1.58 µM (active); in assay [12] it was > 9.22 µM (inactive); in assay [5] it was > 46 µM (inactive); in assay [7], 2 µM (active); in [13], 2.51 µM (active). Besides, the values for the activity change, negative = inhibition in assay [2] and in assay [10] were 18.2% (inactive) and 2.01% (inactive), respectively. For the same molecule, in assay [6], the Potency entry was “inactive”. Also, the max response in assay [10] (setting [16]) amounted to 10.2%; in assay [10] (setting [17]), 13.7%. Further, the outcome in assay [11] was inactive.

Regarding `COCCn1c(=O)c(-c2cn(C)c3ccccc23)nc2cnc(Oc3ccc(OC)cc3)nc21`, the Potency in assay [1] is > 11.4 µM (inactive); in [3], 2.51 µM (active); in assay [12] it was > 46 µM (inactive); in assay [5], > 46 µM (inactive); in assay [14] it was 3.98 µM (active); in assay [13], 3.16 µM (active). Moreover, the activity change, negative = inhibition in assay [2] is 14.1% (inactive); in assay [10] it was -11.5% (inactive). Moreover, the Potency entry in assay [7] and in assay [8] was “inactive” throughout. Further, the max response in [10] (setting [16]) is 2.76%; in [10] (setting [17]), -6.23%. In addition, the result in [11] was inactive.

As to `O=C(Nc1ccccc1)N1CC[C@@]2(CCCN(C(=O)c3cc(C(F)(F)F)cc(C(F)(F)F)c3)C2)C1`, the Potency in assay [1] was > 11.4 µM (inactive); in [3], 25.1 µM (active); in assay [5] it was > 46 µM (inactive). The activity change, negative = inhibition is -5.62% (inactive) in assay [2] and 4.15% (inactive) in [10]. Also, the activity, negative = inhibition in assay [4] is -6.2% (inactive). Further, the Potency result in assay [6], in assay [7], in assay [8] and in assay [15] was “inactive” in each case. Also, the max response is -0.407% in assay [10] (setting [16]) and 6.94% in assay [10] (setting [17]). The result in assay [11] was inactive.

As to `COc1ccccc1CN1CCCC2(CCN(C(=O)c3ccco3)CC2)C1`, the figures for the Potency in assay [1], in assay [5] and in assay [9] were > 11.4 µM (inactive), > 46 µM (inactive) and 2.51 µM (active), respectively. Moreover, the activity change, negative = inhibition in assay [2] was -11.6% (inactive); in [10], 2.54% (inactive). Besides, the Potency result in assay [3], in assay [6], in assay [7] and in assay [8] was “inactive” in each case. For the same molecule, the activity, negative = inhibition in assay [4] is -1.13% (inactive). The figures for the max response in assay [10] (setting [16]) and in [10] (setting [17]) were 5.74% and 11.8%, respectively. Moreover, the outcome in assay [11] was inactive.

Consider `COc1ccc(NC(=O)N2CCC3(CC2)CCN(S(C)(=O)=O)CC3)cc1`, for which the figures for the Potency in assay [1], in assay [5] and in assay [15] were > 11.4 µM (inactive), > 46 µM (inactive) and 3.16 µM (active), respectively. Moreover, the activity change, negative = inhibition in [2] was -1.54% (inactive); in assay [10], 8.18% (inactive). Further, the Potency entry in [3], in [6] and in assay [7] was “inactive” each time. For the same molecule, the activity, negative = inhibition in [4] was 2.59% (inactive). The max response in assay [10] (setting [16]) is 16.5%; in assay [10] (setting [17]), 28.9%. Also, in assay [11], the result was inactive.

Consider `N#Cc1ccc(CN2CC3(CCN(C(=O)c4cccc(F)c4)CC3)C2)cc1`, for which the Potency in assay [1] was > 11.4 µM (inactive); in assay [3] it was 3.98 µM (active); in [5], > 46 µM (inactive); in assay [15], 2 µM (active). In addition, the activity change, negative = inhibition in assay [2] is 20.2% (inactive); in [10], -2.25% (inactive). For the same molecule, in [4], the activity, negative = inhibition was -1.68% (inactive). The Potency entry in assay [7] and in assay [14] was “inactive” throughout. The results for the max response in [10] (setting [16]) and in [10] (setting [17]) were 2.82% and 3.31%, respectively. Moreover, the outcome in assay [11] was inactive.
